{"source": "PubChem BioAssay AID485313", "about": "(National Center for Advancing Translational Sciences (NCATS), 2010)", "note": "Out of some 320,000 compounds screened, about 7,600 (2.4%) were called active. A call without a number means that no potency is given here. About 3% were inconclusive and are not listed. Calls follow the shape of the dose curve; as a rule, active = well fitted activation curve with a large enough effect; inconclusive = small, poorly fitted or top-dose-only effect; inactive = no such curve, though single readings can be large or run the other way. Many of the other results were omitted from the sample, so actives are more common in it than they were."}
{"assay": "qHTS Assay for NPC1 Promoter Activators; also: nearly all actives have a fitted effect of over 60% in size; also: potency is read from the fitted curve at half-maximal effect;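 as to activation: reporter is driven by a mutant NPC1 promoter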", "details": "Huh7 NPC1 promoter luciferase reporter, 24 h; series mostly up to 9.22 µM", "summary_of_the_method": "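Huh7 reporter cells (NPC1 promoter driving luciferase) are dosed with compound for 24 h at 37 °C, 5% CO2; luciferase detection reagent is then added and luminescence measured after 10 min at ambient temperature.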"}
{"compound": "COc1ccc(C(=O)OCC(=O)N2CC(=O)Nc3ccccc32)cc1Br", "Potency": "inactive"}
{"compound": "O=C(NC1CCCCC1)c1ccc(-c2ccc(Cl)cc2)o1", "Potency": "3.16 µM (active)"}
{"compound": "COc1ccc(COCC(O)CN2CCC(C(N)=O)CC2)cc1", "note": "(configuration not stated)", "Potency": "inactive"}
{"compound": "Cc1ccccc1-c1nnn(CC(=O)c2ccc(S(=O)(=O)N3CCCC3)cc2)n1", "Potency": "inactive"}
{"compound": "CCOc1ncccc1C(=O)OCC(=O)N1c2ccccc2CC1C", "note": "(configuration not stated)", "Potency": "inactive"}
{"compound": "COc1cccc(NC(=O)CN(C)C(=O)CSC(=S)N2CCCC2)c1", "Potency": "inactive"}
{"compound": "O=C(Nc1ccccc1)c1cc2ccccc2[nH]1", "Potency": "3.98 µM (active)"}
{"compound": "COC(=O)c1cccc(NC(=O)c2cccc(N3C(=O)CCC3=O)c2)c1", "Potency": "inactive"}
{"compound": "CN1C(=O)c2ccc(NC(=O)C3CCCCC3)cc2C1=O", "Potency": "inactive"}
{"compound": "O=C(CSc1nc2ccccc2c(=O)n1CCCO)NC1CC1", "Potency": "inactive"}
{"compound": "C=CCn1c(C)cc(C2=NNC(=NCC)SC2)c1C", "Potency": "inactive"}
{"compound": "COc1ccc(S(=O)(=O)N2CCC(C(=O)N3CCCC3)CC2)cc1C", "Potency": "inactive"}
{"compound": "CCCCCCOC(=O)NCC(O)c1ccccc1", "note": "(configuration not stated)", "Potency": "3.98 µM (active)"}
{"compound": "CC(C)c1ccc(NC(=S)NC2CC3C=CC2C3)cc1", "note": "(configuration not stated)", "Potency": "3.98 µM (active)"}
{"compound": "COc1ccc(OC)c(/C=N/NC(=O)c2ccc[n+](CC(=O)c3ccccc3)c2)c1", "Potency": "inactive"}
{"compound": "CCCCN1C(=O)C(=O)N(CC(=O)Nc2cccc(C(C)=O)c2)C1=O", "Potency": "inactive"}
{"compound": "COc1ccc(S(=O)(=O)N2CCOCC2)cc1NC(=O)Cc1coc2cc(C)ccc12", "Potency": "inactive"}
{"compound": "O=C(CSc1nc2ccccc2[nH]1)c1cccs1", "Potency": "1.26 µM (active)"}
{"compound": "O=C1C=C(c2ccnc3cc(Cl)ccc23)C[C@@H](c2ccc3c(c2)OCO3)C1", "Potency": "inactive"}
{"compound": "CN(C(=O)C1CCOC1)c1nnc(-c2cccnc2)s1", "note": "(configuration not stated)", "Potency": "inactive"}
{"compound": "COc1ccc(C(=O)Cc2cnn(-c3ccccc3)c2)c(O)c1", "Potency": "2.51 µM (active)"}
{"compound": "CC(C)C(=O)Nc1cccc(C(=O)Nc2ccc3c(c2)OCO3)c1", "Potency": "2.82 µM (active)"}
{"compound": "COc1cc(/C=N\\Nc2ccc([N+](=O)[O-])cn2)ccc1OCC(=O)O", "Potency": "inactive"}
{"compound": "Cc1cc(C)nc(N2CCC(C(=O)Nc3ccc4c(c3)OCCO4)CC2)n1", "Potency": "inactive"}
{"compound": "Cc1cc(C)nc(Nc2ncn[nH]2)n1", "Potency": "inactive"}
{"compound": "COc1ccc(C[C@H](C(=O)O)N2C(=O)c3ccc(C(=O)O)cc3C2=O)cc1", "Potency": "inactive"}
{"compound": "CC(NCC(=O)Nc1ccccc1C(=O)NC1CC1)c1ccccc1Cl", "note": "(configuration not stated)", "Potency": "inactive"}
{"compound": "CC(C)CC(=O)N/C(N)=N/c1nc2ccccc2s1", "Potency": "0.501 µM (active)"}
{"compound": "Cc1c(C=O)n(C)n(-c2ccccc2)c1=O", "Potency": "inactive"}
{"compound": "Cn1c(N)c(C(=O)COC(=O)COc2ccc(Cl)cc2)c(=O)n(C)c1=O", "Potency": "inactive"}
{"compound": "CCOC(=O)N1CCN(C(=O)COC(=O)c2cccc(S(C)(=O)=O)c2)CC1", "Potency": "inactive"}
{"compound": "CCN(CC)c1ccc(/C=N/NC(=O)CNC(=O)c2cccs2)cc1", "Potency": "inactive"}
{"compound": "COc1ccc(/C=N/NC(=O)c2ccc3c(c2)OCCO3)c(OC)c1", "Potency": "inactive"}
{"compound": "CCc1cccc(C)c1N1C(=O)CN(Cc2ccccc2)C1=S", "Potency": "inactive"}
{"compound": "O=[N+]([O-])c1ccc2oc(-c3cccc(O)c3)nc2c1", "Potency": "inactive"}
{"compound": "Cc1cc(C(=O)OCC(=O)Nc2ccccc2Cl)c(C)o1", "Potency": "inactive"}
{"compound": "Cc1ccc(OCCC(=O)Nc2ccc(S(=O)(=O)Nc3nccs3)cc2)cc1", "Potency": "inactive"}
{"compound": "C/C(=N\\Nc1ncc(Cl)cc1Cl)c1cccs1", "Potency": "1.78 µM (active)"}
{"compound": "COc1ccccc1-c1nnc(SCC(=O)N2CC(C)CC(C)C2)o1", "note": "(configuration not stated)", "Potency": "inactive"}
{"compound": "CC(=O)NCCC(=O)Nc1cc(S(=O)(=O)N2CCCCC2)ccc1Oc1cccc(C)c1", "Potency": "inactive"}
{"compound": "COc1ccccc1C(=O)Nc1ccc(C)c(S(=O)(=O)N2CCCCC2)c1", "Potency": "inactive"}
{"compound": "CCN(CC(=O)Nc1c(F)cccc1F)C(=O)c1ccc(-c2ccc(C(C)=O)cc2)o1", "Potency": "inactive"}
{"compound": "c1ccc(Nc2nc(-c3ccncc3)cs2)nc1", "Potency": "2.24 µM (active)"}
{"compound": "Cc1cc(C(=O)Nc2nnc(C3CC3)s2)c(C)s1", "Potency": "3.55 µM (active)"}
{"compound": "C=CCNC(=O)c1ccc(C)c(Br)c1", "Potency": "inactive"}
{"compound": "O=C(Nc1ccc2c(c1)OCO2)C1CC1(Cl)Cl", "note": "(configuration not stated)", "Potency": "inactive"}
{"compound": "CN(CC(=O)Nc1ccc(OC(F)(F)F)cc1)C(=O)C1CCC1", "Potency": "inactive"}
{"compound": "CC(=O)C[C@@H](O)CC(=O)[C@H]1OC(=O)CCCCCCc2ccccc21", "Potency": "inactive"}
{"compound": "Cc1cccc(NS(=O)(=O)c2ccc(C)c(C(=O)NCC(c3ccccc3)N(C)C)c2)c1", "note": "(configuration not stated)", "Potency": "inactive"}
{"compound": "Cc1ccc(-c2csc(-c3c[nH]c4ccccc34)n2)cc1", "Potency": "1 µM (active)"}
{"compound": "CC1CN(C(=S)SCC(=O)c2ccccc2)CC(C)O1", "note": "(configuration not stated)", "Potency": "inactive"}
{"compound": "CCCCc1ccc(NC(=S)N2CCCC(CO)C2)cc1", "note": "(configuration not stated)", "Potency": "1.58 µM (active)"}
{"compound": "Cc1ccc(N=C2NC(=O)c3cccc([N+](=O)[O-])c32)cc1", "Potency": "inactive"}
{"compound": "CC1CCCC(C)N1C(=O)CSc1nnnn1C1CCCC1", "note": "(configuration not stated)", "Potency": "inactive"}
{"compound": "CC(C)(C)C(=O)CSc1ccc(S(=O)(=O)N2CCCC2)cn1", "Potency": "inactive"}
{"compound": "O=C(CCNS(=O)(=O)c1ccc(Br)cc1)NCC1CCCO1", "note": "(configuration not stated)", "Potency": "inactive"}
{"compound": "COc1ccc(C(=O)/C=C/Nc2ccccn2)cc1", "Potency": "0.1 µM (active)"}
{"compound": "CCCC(=O)N(CCN1CCOCC1)c1nc2ccc(OCC)cc2s1", "Potency": "inactive"}
{"compound": "O=C(CCNS(=O)(=O)c1ccccc1)NCCSc1ccc(Br)cc1", "Potency": "inactive"}
{"compound": "Cc1c(NC(=O)Nc2ccccc2)cccc1[N+](=O)[O-]", "Potency": "inactive"}
{"compound": "COc1ccc(C)cc1NC(=O)CN1c2cccc3cccc(c23)S1(=O)=O", "Potency": "inactive"}
{"compound": "CCSc1ccccc1C(=O)Nc1ccc2c(c1)OCO2", "Potency": "inactive"}
{"compound": "O=C(c1ccccc1)N1CCN(C(=O)N2CCCCC2)CC1", "Potency": "inactive"}
{"compound": "CC(=O)c1cc2c(cc1N)OCO2", "Potency": "inactive"}
{"compound": "COc1ccc(NS(=O)(=O)c2cc(C(=O)Nc3ccccc3C(=O)O)ccc2C)cc1", "Potency": "inactive"}
{"compound": "COc1cccc(C2=CC(=O)C[C@H](c3ccc(F)cc3)C2)c1OC", "Potency": "inactive"}
{"compound": "Cc1cccc(NC(=O)NC(=S)NC(=O)c2ccccc2)c1", "Potency": "inactive"}
{"compound": "CCN(CC)C(=O)c1nc[nH]c1C(=O)N(C)Cc1ccccc1", "Potency": "inactive"}
{"compound": "O=C(Nc1ccnc(-c2ccncc2)n1)c1cccs1", "Potency": "inactive"}
{"compound": "Cc1cccc(/C(N)=N/OC(=O)c2ccccc2Cl)c1", "Potency": "0.0891 µM (active)"}
{"compound": "Cc1ccc2cc(/C=N/NC(=O)[C@@H]3CCCN3)c(Cl)nc2c1", "Potency": "inactive"}
{"compound": "CSc1ncccc1C(=O)Nc1ccc2c(c1)OCO2", "Potency": "inactive"}
{"compound": "Cc1c(NC(=O)c2cc(-c3ccc(Br)cc3)on2)c(=O)n(-c2ccccc2)n1C", "Potency": "inactive"}
{"compound": "Cc1ccc(S(=O)(=O)CCC(=O)OCC(=O)NCCc2ccc(S(N)(=O)=O)cc2)cc1", "Potency": "inactive"}
{"compound": "COc1ccc(S(=O)(=O)N2CCOCC2)cc1NC(=O)CC1CC2CCC1C2", "note": "(configuration not stated)", "Potency": "inactive"}
{"compound": "Cc1ccc(C(=O)/C=C/Nc2ccc(S(=O)(=O)Nc3onc(C)c3C)cc2)cc1", "Potency": "inactive"}
{"compound": "O=C(Cn1c(-c2cncs2)nc2ccccc21)NC1CCCC1", "Potency": "inactive"}
{"compound": "Cc1ccc(OCC(=O)N2CCN(S(=O)(=O)c3ccc(Cl)s3)CC2)cc1C", "Potency": "inactive"}
{"compound": "CN(CC(=O)NC(=O)Nc1ccccc1F)Cc1ccccc1", "Potency": "inactive"}
{"compound": "COc1ccccc1CC(=O)Nc1ccc(F)cc1F", "Potency": "inactive"}
{"compound": "O=C(CCNC(=O)c1ccccc1)Nc1nc2ccccc2s1", "Potency": "inactive"}
{"compound": "O=C(O)c1ccccc1C(=O)Nc1nc(-c2ccccc2)cs1", "Potency": "inactive"}
{"compound": "CCC(C)NC(=O)CCCc1ccccc1", "note": "(configuration not stated)", "Potency": "inactive"}
{"compound": "Cc1ccc(OCc2nc3ccccc3n2C)cc1", "Potency": "3.55 µM (active)"}
{"compound": "COc1ccccc1-c1oc2ccccc2c1C#CCCCCO", "Potency": "inactive"}
{"compound": "O=C(/C=C/c1cnc2ccccc2n1)NC1CCCCCC1", "Potency": "3.55 µM (active)"}
{"compound": "COc1ccc(/C=N/Nc2ccccc2C(=O)O)cc1", "Potency": "0.0891 µM (active)"}
{"compound": "CCOc1ccc(N2C(=O)CSC2=NC#N)cc1", "Potency": "inactive"}
{"compound": "CC(=O)Nc1ccc(NC(=O)C(NS(=O)(=O)c2ccc3c(c2)OCCO3)C(C)C)cc1", "note": "(configuration not stated)", "Potency": "inactive"}
{"compound": "COc1ccc(N2CCN(C(=O)c3ccc4c(Cl)c5c(nc4c3)CCCC5)CC2)cc1", "Potency": "inactive"}
{"compound": "COc1ccc2c(c1OC)C(=O)N(c1ncn[nH]1)C2", "Potency": "inactive"}
{"compound": "Cc1ccccc1Nc1nc(N)nc(CSc2ccccc2)n1", "Potency": "1.26 µM (active)"}
{"compound": "N#Cc1ccccc1NC(=O)c1cccc(COc2ccc(Cl)cc2Cl)c1", "Potency": "0.316 µM (active)"}
{"compound": "COc1ccc(Cc2nnc(N/N=C/c3ccccc3O)[nH]c2=O)cc1OC", "Potency": "inactive"}
{"compound": "C/C(=N/NC(=O)C1COc2ccccc2O1)c1ccco1", "note": "(configuration not stated)", "Potency": "inactive"}
{"compound": "Cc1cccc(OCC(=O)NCC(=O)N/N=C/c2ccc(N(C)C)cc2)c1", "Potency": "inactive"}
{"compound": "C(=N\\Nc1ccc2ccccc2n1)/c1ccc2c(c1)OCO2", "Potency": "0.316 µM (active)"}
{"compound": "CCCN(CC1CC1)C(=S)NC(=O)c1ccccc1Br", "Potency": "inactive"}
{"compound": "COc1ccc(OC)c(/C=C/C(=O)c2ccc3c(c2)OCO3)c1", "Potency": "inactive"}
{"compound": "Cc1cccc(NC(=O)c2cccnc2Cl)n1", "Potency": "inactive"}
{"compound": "O=C(NC(Nc1nc2ccc([N+](=O)[O-])cc2s1)(C(F)(F)F)C(F)(F)F)c1ccccc1", "Potency": "inactive"}
{"compound": "O=c1ccc(S(=O)(=O)N2CCCC2)cn1Cc1nc(-c2ccccc2)no1", "Potency": "inactive"}
{"compound": "COc1ccccc1C(=O)NCCC(=O)N(C)Cc1cccnc1", "Potency": "inactive"}
{"compound": "CN(CC(=O)Nc1cccc(F)c1)C(=O)CC1CCCC1", "Potency": "inactive"}
{"compound": "CN(C(=O)CSc1nnc(C2CC2)n1C)C1CCCc2ccccc21", "note": "(configuration not stated)", "Potency": "inactive"}
{"compound": "OCCN1CCN(C(=S)c2ccc(-c3ccccc3)cc2)CC1", "Potency": "inactive"}
{"compound": "Cc1nc(SCC(=O)NC2CCCCC2C)c(C#N)c(C)c1C", "note": "(configuration not stated)", "Potency": "inactive"}
{"compound": "COC(=O)Cc1ccc(OC(=O)C2CCN(S(=O)(=O)c3ccc(OC)c(OC)c3)CC2)cc1", "Potency": "inactive"}
{"compound": "CC(C)CC(COCc1ccc(Cl)cc1)N1CCN(C(=O)c2ccc(C(F)(F)F)cc2)CCC1=O", "note": "(configuration not stated)", "Potency": "inactive"}
{"compound": "CCN(CC(=O)NCCc1ccccc1)S(=O)(=O)c1ccc(C)cc1", "Potency": "inactive"}
{"compound": "CC(=O)Nc1ccc(-c2nc3ccccc3o2)cc1", "Potency": "1.12 µM (active)"}
{"compound": "Cc1c(C)c(C)c(S(=O)(=O)N2CCC3(CC2)OCCO3)c(C)c1C", "Potency": "inactive"}
